Among the data in article PMC7862700, “An all-to-all approach to the identification of sequence-specific readers for epigenetic DNA modifications on cytosine” are binding signal values, retold here.

Assay in all cases: DAPPL (digital affinity profiling via proximity ligation, sequencing); 10 mM Tris-HCl pH 7.5, 50 mM NaCl, 1 mM DTT, 4% glycerol, room temperature, 30 min; GST-TFs on glutathione beads, 16-mer random dsDNA library, 0.1% formaldehyde crosslink after washing; high values mean tight binding
What all share (details): protein: recombinant; tags: N-terminal GST; dsDNA, one strand shown

The target in one assay is T1, FLI1 (Homo sapiens, UniProt Q01543 1-452).
T1 sequence: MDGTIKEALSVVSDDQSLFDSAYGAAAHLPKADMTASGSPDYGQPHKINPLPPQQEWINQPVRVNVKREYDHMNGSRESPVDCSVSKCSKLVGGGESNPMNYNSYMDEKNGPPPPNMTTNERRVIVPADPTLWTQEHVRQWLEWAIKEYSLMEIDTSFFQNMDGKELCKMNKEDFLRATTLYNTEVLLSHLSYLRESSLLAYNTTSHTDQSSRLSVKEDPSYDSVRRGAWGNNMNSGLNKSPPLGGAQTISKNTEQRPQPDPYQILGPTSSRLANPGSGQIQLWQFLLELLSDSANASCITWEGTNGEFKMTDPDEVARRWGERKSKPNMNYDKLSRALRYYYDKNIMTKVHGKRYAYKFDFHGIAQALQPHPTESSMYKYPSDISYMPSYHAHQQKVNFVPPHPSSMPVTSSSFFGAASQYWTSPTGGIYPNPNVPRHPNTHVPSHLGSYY
The method in brief: (§1)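 Beads coated with glutathione captured GST-fused human transcription factors that had been expressed in yeast, and the factors were then given DNA barcodes and pooled with a tag-only sample. The pools were incubated with 200 nmole of a random double-stranded 16-mer DNA library in Tris/NaCl/DTT/glycerol buffer for 30 min at room temperature, washed, crosslinked with 0.1% formaldehyde and proximity-ligated with BsaI/T4 ligase at 37 °C for 1 h. PCR amplification and Illumina NextSeq500 sequencing came last. Binding signal is each hexamer's read frequency for a factor divided by its frequency for the tag-only sample.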

The target in another assay is T2, ELK1 (Homo sapiens, UniProt P19419 1-428).
T2 sequence: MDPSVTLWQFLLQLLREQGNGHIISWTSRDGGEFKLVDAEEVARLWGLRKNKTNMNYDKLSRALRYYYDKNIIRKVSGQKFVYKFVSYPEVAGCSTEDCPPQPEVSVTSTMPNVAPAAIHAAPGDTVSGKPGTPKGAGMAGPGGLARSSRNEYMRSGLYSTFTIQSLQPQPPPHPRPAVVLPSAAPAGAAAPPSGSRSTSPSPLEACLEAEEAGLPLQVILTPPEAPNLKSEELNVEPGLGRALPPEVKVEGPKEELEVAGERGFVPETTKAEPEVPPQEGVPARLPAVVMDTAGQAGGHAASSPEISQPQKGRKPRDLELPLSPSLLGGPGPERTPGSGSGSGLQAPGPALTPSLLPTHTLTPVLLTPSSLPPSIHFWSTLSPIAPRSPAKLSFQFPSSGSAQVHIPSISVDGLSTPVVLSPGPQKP
The method in brief:
as §1

In a further assay the target is T3, GABPA (Homo sapiens, UniProt Q06546 1-454).
T3 sequence: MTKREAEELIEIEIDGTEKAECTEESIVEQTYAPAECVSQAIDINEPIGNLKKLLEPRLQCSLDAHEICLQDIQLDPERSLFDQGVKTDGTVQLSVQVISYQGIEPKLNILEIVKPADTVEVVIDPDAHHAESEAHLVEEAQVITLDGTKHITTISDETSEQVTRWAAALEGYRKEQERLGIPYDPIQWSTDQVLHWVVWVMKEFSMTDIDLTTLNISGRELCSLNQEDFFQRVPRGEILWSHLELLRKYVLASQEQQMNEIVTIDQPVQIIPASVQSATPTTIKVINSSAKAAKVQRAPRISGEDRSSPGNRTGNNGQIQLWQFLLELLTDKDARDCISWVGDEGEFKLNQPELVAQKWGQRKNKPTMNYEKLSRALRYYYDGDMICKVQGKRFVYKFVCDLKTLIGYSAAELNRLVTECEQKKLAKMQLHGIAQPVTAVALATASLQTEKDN
The gist of the method:
as §1

Another assay has as its target T4, ERG (Homo sapiens, UniProt P11308 1-479).
T4 sequence: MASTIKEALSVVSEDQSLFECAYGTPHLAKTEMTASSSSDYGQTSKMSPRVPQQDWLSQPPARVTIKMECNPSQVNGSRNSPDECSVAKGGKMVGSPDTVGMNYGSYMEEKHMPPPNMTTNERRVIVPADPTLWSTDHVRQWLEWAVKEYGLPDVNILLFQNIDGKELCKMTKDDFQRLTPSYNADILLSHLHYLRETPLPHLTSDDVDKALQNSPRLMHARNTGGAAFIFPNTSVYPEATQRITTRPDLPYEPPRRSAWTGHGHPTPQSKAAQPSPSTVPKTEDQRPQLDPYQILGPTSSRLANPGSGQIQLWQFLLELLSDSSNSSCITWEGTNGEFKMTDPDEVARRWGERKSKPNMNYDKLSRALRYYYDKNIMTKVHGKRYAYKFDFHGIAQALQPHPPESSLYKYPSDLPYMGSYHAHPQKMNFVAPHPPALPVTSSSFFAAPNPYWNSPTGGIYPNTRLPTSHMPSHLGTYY
The gist of the method: as §1

The target of another assay is ELF1 (Homo sapiens, UniProt P32519 1-619). The gist of the method: as §1
For a further assay, the target named is T5, EHF (Homo sapiens, UniProt Q9NZC4 1-300).
T5 sequence: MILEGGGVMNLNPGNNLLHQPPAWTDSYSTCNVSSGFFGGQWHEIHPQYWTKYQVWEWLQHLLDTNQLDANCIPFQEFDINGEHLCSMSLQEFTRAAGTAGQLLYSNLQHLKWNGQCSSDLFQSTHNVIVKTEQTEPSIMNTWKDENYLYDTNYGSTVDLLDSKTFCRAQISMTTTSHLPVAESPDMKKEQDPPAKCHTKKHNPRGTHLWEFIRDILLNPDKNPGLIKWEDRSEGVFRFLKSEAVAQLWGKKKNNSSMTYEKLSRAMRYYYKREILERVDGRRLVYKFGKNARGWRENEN
The gist of the method:
as §1

A further assay deals with SPI1 (Homo sapiens, UniProt P17947 1-270). The method in brief: as §1
The next assay concerns the target SPIB (Homo sapiens, UniProt Q01892 1-262). The method in brief: as §1
The next assay addresses T6, ELK3 (Homo sapiens, UniProt P41970 1-407).
T6 sequence: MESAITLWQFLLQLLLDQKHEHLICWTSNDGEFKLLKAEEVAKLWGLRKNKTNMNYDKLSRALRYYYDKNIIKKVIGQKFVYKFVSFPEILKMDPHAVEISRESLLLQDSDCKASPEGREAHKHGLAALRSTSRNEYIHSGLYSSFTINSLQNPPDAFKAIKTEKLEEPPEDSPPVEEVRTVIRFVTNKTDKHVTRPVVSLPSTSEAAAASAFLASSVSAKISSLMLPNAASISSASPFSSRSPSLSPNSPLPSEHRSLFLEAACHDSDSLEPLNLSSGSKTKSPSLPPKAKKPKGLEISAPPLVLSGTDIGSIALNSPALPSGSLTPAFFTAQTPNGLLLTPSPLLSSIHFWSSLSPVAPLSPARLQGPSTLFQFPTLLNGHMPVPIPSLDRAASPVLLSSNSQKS
The method in brief:
as §1

For a further assay, the target named is T7, FEV (Homo sapiens, UniProt Q99581 1-238).
T7 sequence: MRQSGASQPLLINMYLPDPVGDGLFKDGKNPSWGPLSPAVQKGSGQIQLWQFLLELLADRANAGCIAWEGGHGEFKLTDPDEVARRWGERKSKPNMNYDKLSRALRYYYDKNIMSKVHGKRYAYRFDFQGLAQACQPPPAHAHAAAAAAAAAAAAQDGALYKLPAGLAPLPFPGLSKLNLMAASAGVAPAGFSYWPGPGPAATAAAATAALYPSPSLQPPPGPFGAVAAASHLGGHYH
The method in brief: as §1

The target of another assay is ETV5 (Homo sapiens, UniProt P41161 1-510). The method in brief: as §1
For the next assay, the target named is ELF4 (Homo sapiens, UniProt Q99607 1-663). The gist of the method:
as §1

Another assay addresses ETV1 (Homo sapiens, UniProt P50549 1-477). The gist of the method: as §1
The target in another assay is T8, ERF (Homo sapiens, UniProt P50548 1-548).
T8 sequence: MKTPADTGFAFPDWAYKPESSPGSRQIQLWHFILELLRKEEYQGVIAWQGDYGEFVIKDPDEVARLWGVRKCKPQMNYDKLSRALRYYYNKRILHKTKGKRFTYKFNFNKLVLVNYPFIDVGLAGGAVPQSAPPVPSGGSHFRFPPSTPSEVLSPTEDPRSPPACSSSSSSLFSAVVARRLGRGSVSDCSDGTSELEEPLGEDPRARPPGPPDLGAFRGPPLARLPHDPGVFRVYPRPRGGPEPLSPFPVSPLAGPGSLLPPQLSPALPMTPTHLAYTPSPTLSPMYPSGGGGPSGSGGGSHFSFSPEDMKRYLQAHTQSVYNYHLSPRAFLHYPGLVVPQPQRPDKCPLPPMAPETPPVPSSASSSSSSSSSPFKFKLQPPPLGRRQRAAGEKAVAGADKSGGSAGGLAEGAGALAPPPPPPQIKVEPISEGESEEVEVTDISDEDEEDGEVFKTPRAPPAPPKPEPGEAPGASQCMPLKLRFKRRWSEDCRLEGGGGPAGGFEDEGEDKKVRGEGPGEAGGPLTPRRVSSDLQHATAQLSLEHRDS
The method in brief:
as §1

In the next assay the target is T9, ETV3L (Homo sapiens, UniProt Q6ZN32 1-361).
T9 sequence: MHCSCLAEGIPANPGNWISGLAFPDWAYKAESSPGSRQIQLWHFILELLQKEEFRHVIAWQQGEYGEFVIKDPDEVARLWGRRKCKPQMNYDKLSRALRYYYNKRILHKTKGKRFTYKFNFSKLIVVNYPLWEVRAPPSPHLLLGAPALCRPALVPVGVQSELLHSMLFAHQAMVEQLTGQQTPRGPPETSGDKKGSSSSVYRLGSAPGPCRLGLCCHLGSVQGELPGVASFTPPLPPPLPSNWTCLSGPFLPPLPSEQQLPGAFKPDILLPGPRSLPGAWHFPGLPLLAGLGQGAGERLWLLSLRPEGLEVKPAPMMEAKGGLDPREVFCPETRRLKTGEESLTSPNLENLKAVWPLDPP
The gist of the method:
as §1

In another assay the target is T10, ETS2 (Homo sapiens, UniProt P15036 1-469).
T10 sequence: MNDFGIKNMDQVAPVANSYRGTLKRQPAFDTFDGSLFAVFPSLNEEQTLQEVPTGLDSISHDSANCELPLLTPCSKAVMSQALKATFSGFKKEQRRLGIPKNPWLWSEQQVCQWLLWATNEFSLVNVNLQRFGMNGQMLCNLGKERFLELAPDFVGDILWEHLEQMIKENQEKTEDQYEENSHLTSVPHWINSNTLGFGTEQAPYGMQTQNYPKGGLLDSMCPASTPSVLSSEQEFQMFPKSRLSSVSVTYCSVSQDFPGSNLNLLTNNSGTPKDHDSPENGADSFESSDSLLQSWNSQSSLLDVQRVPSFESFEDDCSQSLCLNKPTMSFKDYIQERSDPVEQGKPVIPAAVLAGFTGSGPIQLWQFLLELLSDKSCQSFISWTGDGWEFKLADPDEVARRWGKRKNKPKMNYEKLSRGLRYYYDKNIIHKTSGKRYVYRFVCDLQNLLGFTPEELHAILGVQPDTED
The method in brief: as §1

The next assay addresses T11, ELF5 (Homo sapiens, UniProt Q9UKW6-2 1-255).
T11 sequence: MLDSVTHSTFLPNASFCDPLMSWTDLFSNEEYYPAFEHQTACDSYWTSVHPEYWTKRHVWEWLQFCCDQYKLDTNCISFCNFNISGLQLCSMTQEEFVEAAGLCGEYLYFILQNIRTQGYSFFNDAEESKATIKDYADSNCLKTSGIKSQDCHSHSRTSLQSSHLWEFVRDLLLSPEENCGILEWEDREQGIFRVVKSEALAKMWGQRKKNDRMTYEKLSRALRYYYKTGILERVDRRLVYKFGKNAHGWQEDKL
The gist of the method:
as §1

The target in a further assay is T12, ETV3 (Homo sapiens, UniProt P41162-2 1-143).
T12 sequence: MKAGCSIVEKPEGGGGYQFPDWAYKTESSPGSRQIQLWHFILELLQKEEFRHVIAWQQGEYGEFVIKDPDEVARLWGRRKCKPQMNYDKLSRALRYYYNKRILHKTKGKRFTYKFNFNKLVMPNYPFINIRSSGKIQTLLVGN
The method in brief: as §1

The target in the next assay is ETV6 (Homo sapiens, UniProt P41212 1-452). The gist of the method:
as §1

Chain of ELF4 (Q99607 whole entry): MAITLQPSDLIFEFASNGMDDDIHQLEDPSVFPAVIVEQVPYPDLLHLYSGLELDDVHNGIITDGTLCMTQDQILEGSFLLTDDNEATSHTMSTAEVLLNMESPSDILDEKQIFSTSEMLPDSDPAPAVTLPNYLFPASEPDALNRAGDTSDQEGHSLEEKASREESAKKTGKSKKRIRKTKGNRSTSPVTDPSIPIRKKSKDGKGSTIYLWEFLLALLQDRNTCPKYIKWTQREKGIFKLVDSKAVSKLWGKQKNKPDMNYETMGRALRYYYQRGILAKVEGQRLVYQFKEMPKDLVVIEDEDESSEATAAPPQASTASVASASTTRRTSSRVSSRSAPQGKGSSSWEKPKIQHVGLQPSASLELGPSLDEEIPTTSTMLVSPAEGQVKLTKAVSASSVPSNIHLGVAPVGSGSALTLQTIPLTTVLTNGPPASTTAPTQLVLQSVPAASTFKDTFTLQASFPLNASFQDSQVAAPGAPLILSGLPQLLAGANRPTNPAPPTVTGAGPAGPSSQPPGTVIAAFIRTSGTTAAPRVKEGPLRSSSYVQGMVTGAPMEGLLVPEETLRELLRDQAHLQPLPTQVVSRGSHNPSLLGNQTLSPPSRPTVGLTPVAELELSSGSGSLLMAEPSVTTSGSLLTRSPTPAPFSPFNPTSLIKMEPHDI
Chain of ETV1 (P50549 whole entry): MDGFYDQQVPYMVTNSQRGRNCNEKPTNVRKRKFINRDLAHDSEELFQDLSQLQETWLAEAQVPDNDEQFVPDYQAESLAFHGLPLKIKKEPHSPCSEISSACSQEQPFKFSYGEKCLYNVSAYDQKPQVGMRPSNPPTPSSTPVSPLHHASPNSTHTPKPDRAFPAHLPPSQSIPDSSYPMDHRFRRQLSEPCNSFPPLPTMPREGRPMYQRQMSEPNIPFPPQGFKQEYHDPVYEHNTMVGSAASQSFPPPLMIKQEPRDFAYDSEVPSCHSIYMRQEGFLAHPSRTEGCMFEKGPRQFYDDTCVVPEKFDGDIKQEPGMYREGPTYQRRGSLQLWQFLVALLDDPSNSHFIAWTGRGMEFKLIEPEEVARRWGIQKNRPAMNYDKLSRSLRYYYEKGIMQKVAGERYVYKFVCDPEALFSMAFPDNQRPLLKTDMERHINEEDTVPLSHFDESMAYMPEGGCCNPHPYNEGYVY
Chain of SPIB (Q01892 whole entry): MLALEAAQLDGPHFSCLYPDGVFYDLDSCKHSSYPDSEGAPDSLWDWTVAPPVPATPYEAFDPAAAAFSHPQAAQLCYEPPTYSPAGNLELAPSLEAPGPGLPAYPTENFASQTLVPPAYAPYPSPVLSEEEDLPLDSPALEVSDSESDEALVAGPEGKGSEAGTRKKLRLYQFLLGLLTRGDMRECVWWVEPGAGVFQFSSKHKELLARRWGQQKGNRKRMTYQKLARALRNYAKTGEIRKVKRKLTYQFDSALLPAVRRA
Chain of ELF1 (P32519 whole entry): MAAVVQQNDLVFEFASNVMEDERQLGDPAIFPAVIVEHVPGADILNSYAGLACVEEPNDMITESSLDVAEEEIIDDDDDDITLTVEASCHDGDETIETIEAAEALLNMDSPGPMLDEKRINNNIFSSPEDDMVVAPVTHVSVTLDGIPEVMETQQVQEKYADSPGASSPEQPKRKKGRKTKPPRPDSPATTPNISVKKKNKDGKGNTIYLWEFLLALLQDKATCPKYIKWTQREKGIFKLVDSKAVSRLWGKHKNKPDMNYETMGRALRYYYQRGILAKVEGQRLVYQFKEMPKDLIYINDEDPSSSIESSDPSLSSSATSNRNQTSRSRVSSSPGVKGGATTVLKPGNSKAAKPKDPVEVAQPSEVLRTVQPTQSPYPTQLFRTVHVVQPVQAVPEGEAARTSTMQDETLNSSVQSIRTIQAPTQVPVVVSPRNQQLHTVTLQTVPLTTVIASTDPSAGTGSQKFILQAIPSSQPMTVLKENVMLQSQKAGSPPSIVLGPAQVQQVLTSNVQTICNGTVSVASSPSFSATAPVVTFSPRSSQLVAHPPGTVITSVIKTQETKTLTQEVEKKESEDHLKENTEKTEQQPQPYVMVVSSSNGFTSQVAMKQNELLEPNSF
Chain of ETV6 (P41212 whole entry): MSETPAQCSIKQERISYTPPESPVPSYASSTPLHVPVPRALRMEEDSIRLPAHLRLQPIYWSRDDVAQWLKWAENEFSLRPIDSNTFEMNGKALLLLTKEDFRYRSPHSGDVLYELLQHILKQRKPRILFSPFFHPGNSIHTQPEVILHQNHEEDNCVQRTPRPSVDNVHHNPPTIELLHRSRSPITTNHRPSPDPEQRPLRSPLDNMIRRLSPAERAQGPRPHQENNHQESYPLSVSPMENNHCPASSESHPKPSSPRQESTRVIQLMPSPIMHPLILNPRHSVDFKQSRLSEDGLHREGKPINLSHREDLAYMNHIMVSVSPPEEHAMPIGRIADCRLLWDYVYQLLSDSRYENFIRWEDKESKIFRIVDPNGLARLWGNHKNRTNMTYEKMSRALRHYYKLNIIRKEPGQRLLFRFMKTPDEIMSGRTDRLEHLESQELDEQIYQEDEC
Chain of ETV5 (P41161 whole entry): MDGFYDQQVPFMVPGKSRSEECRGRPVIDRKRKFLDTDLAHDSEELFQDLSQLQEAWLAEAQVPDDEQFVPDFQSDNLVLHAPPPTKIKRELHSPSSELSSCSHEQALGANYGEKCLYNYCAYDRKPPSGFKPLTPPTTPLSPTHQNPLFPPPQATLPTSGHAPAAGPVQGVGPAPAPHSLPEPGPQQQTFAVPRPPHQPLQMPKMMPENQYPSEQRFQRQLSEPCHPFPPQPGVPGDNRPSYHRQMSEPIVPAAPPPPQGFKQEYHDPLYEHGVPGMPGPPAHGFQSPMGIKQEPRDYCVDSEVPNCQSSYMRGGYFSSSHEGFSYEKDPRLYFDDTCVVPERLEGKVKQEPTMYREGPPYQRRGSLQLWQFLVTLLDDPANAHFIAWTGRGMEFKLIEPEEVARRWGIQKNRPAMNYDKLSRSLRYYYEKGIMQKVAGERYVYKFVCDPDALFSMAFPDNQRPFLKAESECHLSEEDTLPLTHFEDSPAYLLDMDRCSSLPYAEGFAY

As for TACCCC, the binding signal is 1.14 fold enrichment (6-mer frequency, TF over GST control) in the assay with FLI1; 1.11 fold enrichment (6-mer frequency, TF over GST control) with ELK1; 1.16 fold enrichment (6-mer frequency, TF over GST control) with GABPA; 1.07 fold enrichment (6-mer frequency, TF over GST control) with ERG; 1.14 fold enrichment (6-mer frequency, TF over GST control) in the assay with ELF1; 1.12 fold enrichment (6-mer frequency, TF over GST control) with EHF. The binding signal in the assay with SPI1 was 1.11 fold enrichment (6-mer frequency, TF over GST control); in the assay with SPIB, 1.09 fold enrichment (6-mer frequency, TF over GST control); with ELK3, 1.11 fold enrichment (6-mer frequency, TF over GST control); in the assay with FEV it was 1.07 fold enrichment (6-mer frequency, TF over GST control); in the assay with ETV5, 1.07 fold enrichment (6-mer frequency, TF over GST control); in the assay with ELF4, 1.15 fold enrichment (6-mer frequency, TF over GST control). In addition, the binding signal is 1.06 fold enrichment (6-mer frequency, TF over GST control) in the assay with ETV1; 1.02 fold enrichment (6-mer frequency, TF over GST control) with ERF; 1.1 fold enrichment (6-mer frequency, TF over GST control) with ETV3L; 1.21 fold enrichment (6-mer frequency, TF over GST control) with ETS2; 1.12 fold enrichment (6-mer frequency, TF over GST control) with ELF5; 1.09 fold enrichment (6-mer frequency, TF over GST control) with ETV3. In the assay with ETV6, the binding signal is 1.04 fold enrichment (6-mer frequency, TF over GST control).
